# Screens as filed in PubChem BioAssay.
# NFkB transloc pot = enhances IL-1B driven NFkB nuclear translocation. AID 819. activation, % at 2 µM. 94,000 tested, 0.3% active. HUVEC IL-1B NFkB p65 nuclear translocation imaging;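 active means activation above 40%, about the mean plus 3 SD, also judged a hit on visual image review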;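 further: percent activation is computed from the nuclear over cytoplasmic p65 intensity ratio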
# NFkB transloc inh = blocks IL-1B driven NFkB nuclear translocation in HUVEC cells. 94,000 tested, 0.43% active. AID 796. inhibition, % at 2 µM. HUVEC IL-1B NFkB p65 nuclear translocation imaging;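 active means inhibition above about 30% together with a positive call from visual inspection of the well image, limit read from the data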;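 further: nuclear over cytoplasmic p65 intensity ratio measured by imaging; 0% = IL-1B stimulated DMSO wells and 100% = unstimulated DMSO wells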
# HUVEC tox IL1B = HUVEC cytotoxicity counter-screen, IL-1B stimulated | HUVEC cell count loss, Hoechst imaging | cell count reduction, % at 2 µM | 94,000 tested, 0.41% active;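 active means cell count reduction more than 3 SD above the screen-wide mean, cut at about 70% in these data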;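 further: normalized per plate to untreated control cells as the no-loss baseline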
# sEH act = increases human soluble epoxide hydrolase activity; activation, % at 2 µM; purified human sEH enzymatic activity, activator screen; AID 717; 91,000 tested, 0.04% active; P34913; in the data active means activation above about 37%
# Target sequence (P34913 whole entry, looked up): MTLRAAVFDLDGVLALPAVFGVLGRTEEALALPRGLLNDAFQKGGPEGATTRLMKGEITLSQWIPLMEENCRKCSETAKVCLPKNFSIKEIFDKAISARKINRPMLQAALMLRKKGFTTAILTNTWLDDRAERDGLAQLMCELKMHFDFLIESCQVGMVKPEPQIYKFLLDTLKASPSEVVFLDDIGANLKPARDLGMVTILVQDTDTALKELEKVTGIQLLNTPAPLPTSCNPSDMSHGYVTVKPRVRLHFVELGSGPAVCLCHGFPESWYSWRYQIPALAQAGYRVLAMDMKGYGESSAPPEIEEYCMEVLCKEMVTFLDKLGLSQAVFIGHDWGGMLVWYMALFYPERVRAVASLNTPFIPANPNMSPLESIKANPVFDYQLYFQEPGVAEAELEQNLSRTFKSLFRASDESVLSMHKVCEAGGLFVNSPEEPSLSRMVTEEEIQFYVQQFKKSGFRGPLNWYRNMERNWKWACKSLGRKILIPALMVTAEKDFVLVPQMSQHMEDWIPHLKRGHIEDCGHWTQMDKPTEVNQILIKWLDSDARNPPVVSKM
# sEH inhibitor = blocks human soluble epoxide hydrolase activity; P34913; recombinant human sEH enzymatic activity assay; inhibition, % at 2 µM; 91,000 tested, 0.34% active; AID 707; in the data active means inhibition above about 80%
# * hit, by the source's call; / = no result given. Only some compounds are listed: those with a hit (about 1.1% of all), similar ones and a draw of the others.
SMILES,NFkB transloc pot,NFkB transloc inh,HUVEC tox IL1B,sEH act,sEH inhibitor
CC(NC(=O)c1ccccc1NC(=O)c1ccco1)C(=O)O (centres undefined),13,-13,19,3,-1
O=C(CO)N/N=C/c1ccc(Cl)cc1,2,-2,-10,8,-8
COc1cccc(NC(=O)CCc2nc(-c3ccccc3F)no2)c1,-5,5,82*,7,-8
S=c1[nH]nc(-c2ccccc2Cl)n1CC1CCCO1 (centres undefined),23,-23,70*,12,-8
CCCNC(=O)N1CCN(c2ncccn2)CC1,56*,-56,6,1,-3
N#C/C(=C/c1ccc(N2CCCCCC2)o1)c1ccc(F)cc1,-44,44*,22,4,-4
CC(C)(C)SCCNC(=O)c1ccc(Cl)c(S(=O)(=O)N2CCOCC2)c1,-7,7,30,-86,86*
Cc1ccc(S(=O)(=O)c2nc(-c3ccccc3)oc2NCc2cccnc2)cc1,-32,32*,16,4,-4
Nc1nnc(CCOc2ccccc2Cl)s1,-61,61*,-148,-9,7
Cc1nn(-c2ncc(C(F)(F)F)cc2Cl)c(=O)n1-c1cccc(Cl)c1,-8,8,-2,-3,1
Cc1ccc2c(c1)nnn2C1CCN(C(=O)NC23CC4CC(CC(C4)C2)C3)CC1,12,-12,-19,-85,85*
Cc1nn(-c2ncc(C(F)(F)F)cc2Cl)c(=O)n1-c1ccccc1Cl,-31,31*,19,-7,8
N#Cc1c(-c2cccs2)cc(C2CC2)nc1SCC(N)=O,-4,4,-12,6,-9
COc1ccc2cc3cc(C(=O)NCCN4CCN(c5ccccc5F)CC4)oc3nc2c1,45*,-45,-11,7,-7
O=C(NCCCN1CCOCC1)c1ccc(Cl)c(S(=O)(=O)N2CCCCCC2)c1,-4,4,-10,-26,26
CC(C)Sc1nc2c(c(=O)[nH]c(=O)n2C)n1C,1,-1,29,-6,5
COc1ccccc1NC(=O)C(NC(=O)OC(C)(C)C)C(C)OCc1ccccc1 (centres undefined),-2,2,-16,6,-6
O=[N+]([O-])c1ccccc1CNC(Cc1ccccc1)c1ccccc1 (centres undefined),/,/,/,14,-14
Cc1cc(NC(=O)CCC(=O)N(Cc2ccco2)C2(C(=O)NC3CCCCC3)CCN(C)CC2)no1,-99,99*,87*,-4,3
Fc1ccc(C2CC(c3ccc(F)cc3)n3ncnc3N2)cc1 (centres undefined),-16,16,-3,7,-8
O=C1CSc2ccc(C(=O)NCCC3=CCCCC3)cc2N1,-9,9,-16,-83,82*
COc1ccc(/C=N/OCC(=O)N2CC3(C)CC2CC(C)(C)C3)cc1 (centres undefined),1,-1,-16,-9,11
CC(=O)c1c(C)[nH]c(C(=O)OCCCCN2C(=O)c3ccccc3C2=O)c1C,-6,6,0,19,-20
O=C(N/N=C/c1ccc(O)cc1)c1csc2ccccc12,6,-6,6,-84,84*
O=C(CSc1nnc(Cc2cc(=O)[nH]c(=O)[nH]2)n1-c1ccc(Cl)cc1)NCC1CCCO1 (centres undefined),-4,4,4,-9,9
SMILES,NFkB transloc pot,NFkB transloc inh,HUVEC tox IL1B,sEH act,sEH inhibitor
Cc1ccc(OCC(=O)N2CCCCC2)c(Br)c1,-97,97*,87*,8,-8
Cc1ccc(NC(=O)NC2CCCCC2)cc1Cl,4,-4,-21,-95,95*
C=CCNC(=S)NNC(=O)c1cccn(Cc2cccc(Cl)c2)c1=O,5,-5,29,4,-7
CCCC(=O)Nc1ccc(NC(=O)C2CC2)cn1,8,-8,13,8,-10
COc1ccccc1NC(=O)CNC(=O)c1ccccc1,1,0,-12,-16,18
CC(/C=C/c1cccs1)=C\C(=O)O,1,0,9,-12,12
COc1ccccc1N1CCN(C(=O)COc2ccc(C)cc2Br)CC1,-14,14,-2,-13,11
Clc1ccccc1-c1nnc2sc(-c3ccco3)nn12,27,-27,-151,5,-6
CC(OC(=O)c1cccs1)C(=O)NCc1ccc2c(c1)OCO2 (centres undefined),-7,7,8,3,-2
O=C(CCCOc1ccccc1)N1CCCc2ccccc21,-55,55*,5,11,-9
CCc1ccc(C2CC(c3ccccc3)n3ncnc3N2)cc1 (centres undefined),42*,-42,9,2,-2
O=C(Nc1ccccc1Cl)ON=C1c2ccccc2-c2ccccc21,1,-1,24,-1,2
CCOc1ccc(NC(=O)NCCCSC2CCCCC2)cc1,5,-5,10,-86,85*
CCOC(=O)c1c(NC(=O)c2c(Br)cnn2CC)sc(C)c1C,1,-1,39,11,-11
CCc1nnc(NC(=O)CSc2nnc(-c3cccnc3)n2CCc2ccccc2)s1,43*,-43,-31,17,-18
O=C(NCC1CCCO1)NC1CCCCC1 (centres undefined),-20,20,94*,-11,14
CCn1cc(/C=N\NC(=O)c2csc3ccccc23)c(C)n1,12,-12,12,-56,57
CC1CCCCC1NC(=O)C1CCN(S(=O)(=O)c2cccc3nsnc23)CC1 (centres undefined),/,/,/,-2,-1
CS(=O)(=O)c1nc(-c2cccs2)cc(C(F)(F)F)n1,-31,31*,0,-9,9
CC1=C(C(N)=O)C(c2ccccn2)n2nc(-c3ccccc3Cl)nc2N1 (centres undefined),-35,36*,-6,10,-11
CC(C)(C)c1ccc(OCCC(=O)NC2=NCCS2)cc1,-24,24,-1,-5,3
Cn1c(C(O)c2ccc3c(c2)OCO3)nc2ccccc21 (centres undefined),-98,98*,84*,0,0
NC(=O)C1(N2CCCCC2)CCN(CC(=O)Nc2cc(Cl)ccc2Cl)CC1,-99,99*,80*,-11,6
O=C(Nc1cccc2ccccc12)c1ccc(OC(=S)N2CCOCC2)cc1,/,/,/,-88,88*
Cc1ccc(-c2nn(-c3ccccc3)cc2CN(Cc2ccccc2)C(=O)c2ccco2)o1,46*,-46,11,-11,14
COc1ccc(OC(=O)CCCN2C(=O)c3ccccc3C2=O)cc1,6,-6,86*,-2,2
